# Test results published in PubChem BioAssay (NCATS).
# Results filed as inconclusive are left out. A call without a number means that no potency is given here. The source made the active and inactive calls. Calls come from the whole dose curve; as a rule, active = well fitted curve in the direction sought with a large enough effect; inconclusive = small, poorly fitted or top-dose-only effect, or another doubt; inactive = no such curve, though single readings can be large; an effect the other way counts as inactive or inconclusive.
# Experiments:
# [1] = system: Zika virus NS2B-NS3 protease; test: Primary screen GU AMC qHTS for Zika virus inhibitors (AID 1347154); note: nearly all actives have a fitted effect of over 70% in size
# Procedure, shortened: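 Unlinked Zika NS2B hydrophilic domain–NS3 protease complex at 25 nM in 10 mM Tris-HCl pH 8.0, 0.01% Tween 20, with an AMC peptide substrate. Fluorescence change (340/450 nm) over 15 min at room temperature, normalized to controls, fitted to 4-parameter Hill.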
# [2] = system: Zika virus NS2B-NS3 protease (linked construct); test: Primary screen NINDS Rhodamine qHTS for Zika virus inhibitors (AID 1347160); conditions: outcome: dose series up to 57.1 µM; note: nearly all actives have a fitted effect of over 55% in size
# Procedure, shortened: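 Enzyme (25 nM, linked NS2B-NS3) was preincubated 15 min with compound in 10 mM Tris-HCl pH 8.0, 0.01% Tween 20. Rhodamine110 substrate (1.5 microM) was then added and fluorescence read at start and after 15 min.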
# [3] = target: Lysine-specific demethylase 5B (Homo sapiens) (UniProt Q9UGL1); test: Optimization screen for KDM5B Histone Demethylases FDH coupled qHTS against the LOPAC library (AID 1347166)
# Lysine-specific demethylase 5B (Homo sapiens), sequence (Q9UGL1 whole entry, looked up): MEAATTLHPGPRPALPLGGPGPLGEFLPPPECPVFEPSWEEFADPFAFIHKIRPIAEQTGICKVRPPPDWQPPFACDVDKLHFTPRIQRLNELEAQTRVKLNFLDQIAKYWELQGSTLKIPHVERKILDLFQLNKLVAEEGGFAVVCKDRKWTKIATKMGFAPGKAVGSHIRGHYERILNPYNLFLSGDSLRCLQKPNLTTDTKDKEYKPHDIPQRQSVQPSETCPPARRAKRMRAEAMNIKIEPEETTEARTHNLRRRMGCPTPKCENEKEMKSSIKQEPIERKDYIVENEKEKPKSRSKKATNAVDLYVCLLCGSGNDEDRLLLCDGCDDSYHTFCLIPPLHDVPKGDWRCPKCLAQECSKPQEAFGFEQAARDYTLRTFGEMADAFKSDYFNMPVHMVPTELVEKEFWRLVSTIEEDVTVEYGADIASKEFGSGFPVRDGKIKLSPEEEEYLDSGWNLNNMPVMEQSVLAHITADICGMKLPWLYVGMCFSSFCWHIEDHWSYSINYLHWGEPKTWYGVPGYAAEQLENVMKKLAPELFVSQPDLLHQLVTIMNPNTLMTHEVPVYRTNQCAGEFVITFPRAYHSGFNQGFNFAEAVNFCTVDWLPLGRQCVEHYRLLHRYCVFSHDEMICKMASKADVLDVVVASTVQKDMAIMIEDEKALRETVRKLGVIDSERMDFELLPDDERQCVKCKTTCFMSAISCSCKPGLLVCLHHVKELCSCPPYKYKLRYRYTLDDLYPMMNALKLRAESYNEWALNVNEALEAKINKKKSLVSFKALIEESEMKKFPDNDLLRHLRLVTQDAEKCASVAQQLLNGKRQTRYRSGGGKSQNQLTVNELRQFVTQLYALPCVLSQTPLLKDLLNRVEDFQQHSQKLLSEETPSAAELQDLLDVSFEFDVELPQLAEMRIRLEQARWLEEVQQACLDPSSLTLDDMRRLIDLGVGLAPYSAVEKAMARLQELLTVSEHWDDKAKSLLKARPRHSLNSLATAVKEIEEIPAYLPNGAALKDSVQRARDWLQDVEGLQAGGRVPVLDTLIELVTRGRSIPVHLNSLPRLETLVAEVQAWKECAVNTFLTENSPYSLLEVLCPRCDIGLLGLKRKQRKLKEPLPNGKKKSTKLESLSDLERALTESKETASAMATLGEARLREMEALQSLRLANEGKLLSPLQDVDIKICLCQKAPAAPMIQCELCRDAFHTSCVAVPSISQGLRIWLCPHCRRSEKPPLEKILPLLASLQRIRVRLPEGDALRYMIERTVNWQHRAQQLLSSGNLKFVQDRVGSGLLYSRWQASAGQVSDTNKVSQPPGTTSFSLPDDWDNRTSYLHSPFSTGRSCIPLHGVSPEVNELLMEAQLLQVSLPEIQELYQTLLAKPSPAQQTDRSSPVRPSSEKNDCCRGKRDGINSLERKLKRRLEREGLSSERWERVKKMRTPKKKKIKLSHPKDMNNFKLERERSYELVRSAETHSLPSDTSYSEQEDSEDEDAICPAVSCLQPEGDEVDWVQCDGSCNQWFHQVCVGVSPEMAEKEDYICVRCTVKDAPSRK
# Procedure, shortened: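 KDM5BDeltaAP (200nM final) in 50mM HEPES pH 7.5, 0.01% Tween-20 was preincubated with compound for 10 min at room temperature. A substrate mix of 12.5uM H3K4Me3, 25uM a-ketoglutarate, ascorbate, Fe2+, NAD+ and formaldehyde dehydrogenase was then added. NADH fluorescence (340/450 nm) was read initially and after 30 min.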
# [4] = Confirmatory screen GU Rhodamine qHTS for Zika virus inhibitors qHTS (AID 1347157); conditions: purified enzyme assay, Rhodamine110 substrate fluorescence, 15 min; note: potency is the fitted concentration of half-maximal effect; nearly all actives have a fitted effect of over 70% in size
# Procedure, shortened: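 Noncovalent NS2B hydrophilic domain/NS3 protease complex (25 nM final) in 10 mM Tris-HCl pH 8.0, 0.01% Tween 20, preincubated 15 min with compounds (up to 114 microM), then 1.5 microM Rhodamine110 substrate. Fluorescence change over 15 min fitted to 4-parameter Hill.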
# [5] = Confirmatory screen NINDS Rhodamine qHTS for Zika virus inhibitors (AID 1347161); note: potency is the fitted concentration of half-maximal effect; nearly all actives have a fitted effect of over 60% in size
# Procedure, shortened: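 qHTS dose-response: 25 nM linked protease, pH 8.0 Tris/Tween buffer, cpd titration, 15 min RT preinc, 1.5 microM Rhod110 peptide, 15 min reaction (~15% conversion), Ex480/Em540; 4-parameter Hill fit.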
# [6] = Tertiary RLuc qRT-PCR qHTS assay for Zika virus inhibitors (AID 1347169); note: top concentration of the series differs between compounds; nearly all actives have a fitted effect of over 55% in size
# Excerpt: Avindra Nath, Ph.D., National Institute of Neurological Disorders and Stroke (NINDS), Bethesda, MD
# Radhakrishnan Padmanabhan, Ph.D., Georgetown University (GU), Washington D.C.
# Zika Virus causes congenital defects, including microcephaly and is associated with Guillain-Barre syndrome, eningoencephalitis and myelitis in infected adult. […] Using a target-based approach, we hope to establish a screening paradigm to uncover novel, cell-active NS2B-NS3 protease (Zika Virus) specific inhibitors from NCATS' collection of small molecules using qHTS.
# Four assay panel was created to identify potential Zika Virus inhibitors. Namely, (1) GU unlinked NS2B-NS3 AMC tagged protease qHTS, (2) GU unlinked NS2B-NS3 Rhodamine tagged protease qHTS, (3) NINDS linked NS2B-NS3 AMC tagged protease qHTS, (4) NINDS linked NS2B-NS3 Rhodamine tagged protease qHTS. Identified inhibitors were re-acquired and tested against secondary confirmatory, orthogonal, and counterscreens to exclude nonspecific inhibition.
# Early Translation Branch (ETB)
# National Center for Advancing Translational Sciences (NCATS), Rockville, MD
# National Institute of Health (NIH), Bethesda, Maryland […]
# For a follow-up assay, we adapted a high throughput orthogonal assay in 1536-well plate format to use the recombinant virus ZIKV-RLuc, in Vero cells. […] The luminescence signal was measured after 1-1.5 hrs exposure to substrate in ViewLux reader.
smiles,measurement,setting,value
CCOC(=O)NC(C)(C)Cc1ccc(Cl)cc1,Potency,[1],inactive
same,outcome,[2],inactive
CCOC(=O)c1cncn1C(C)c1ccccc1 (centres undefined),Potency,[1],inactive
same,outcome,[2],inactive
COc1ccc(C(=O)N2CCCC2=O)cc1,Potency,[1],inactive
same,outcome,[3],inactive
Cc1nnc2n1-c1sc(CCc3ccc(CC(C)C)cc3)cc1C(c1ccccc1Cl)=NC2C (centres undefined),Potency,[4],44.1 µM (active)
same,Potency,[5],44.1 µM (active)
same,outcome,[6],inactive
